In PubChem BioAssay (NCATS) one finds outcome data, which are given here for 2 compounds.

Each structure is given as a SMILES string. Active and inactive are the calls of the source. No rule for the calls is given here.

The assay can be described thus: qHTS assay for small molecule activators of the human pregnane X receptor (PXR) signaling pathway (AID 720659). On the technique in general: In qHTS, concentration-response curves come from the screen itself.

Turning to `Cc1ccc(N)cc1O`, the compound was called inactive.

On to `CC(=O)O[C@@H]1CC(C)=C2[C@H]1[C@H](C)CC[C@H]2/C=C(\C)C(=O)O`, for which the compound was classed as inactive.
